Source: PubChem BioAssay AID504834 (National Center for Advancing Translational Sciences (NCATS), 2011)
Among all 320,000 compounds or so, about 22,000 (6.9%) were called active. Another 27% or so got no clear call; they are omitted. Calls follow the shape of the dose curve; as a rule, active = well fitted inhibition curve with a large enough effect; inconclusive = small, poorly fitted or top-dose-only effect, or another doubt; inactive = no such curve, though single readings can be large or run the other way. What follows is part of a selection rich in actives, with near analogues and random picks from the rest.

assay: Primary qHTS for delayed death inhibitors of the malarial parasite plastid, 96 hour incubation; conditions: P. falciparum luciferase reporter growth; series mostly up to 28.7 µM; activity change, negative = inhibition: at the top concentration
Outline: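 Infected RBCs, 2% Hct / 0.05% parasitemia final; luciferase-reporter P. falciparum; cpd 96 h, 37 C, 5% CO2; luciferase detection reagent; luminescence.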
% is scaled to controls: 0 for no effect and ±100 for the full control effect; potency is read from the fitted curve at half-maximal effect.

Compound	activity change, negative = inhibition	Potency
CCCCn1c(N)c(N(CCOC)C(=O)CSCC(=O)Nc2cccc(C)c2)c(=O)[nH]c1=O	48.9% (inactive)	
Cn1c(Nc2ccccc2)cc(=O)n(C)c1=O	11.9% (inactive)	
CCOC(=O)CC1(NC(=O)c2cc(COc3cncc(Cl)c3)on2)CCCCC1	-28.6% (inactive)	
CC(=O)c1cc2c(cc1NC(=O)Cn1nc(-c3ccc(F)cc3)ccc1=O)OCO2	23.7% (inactive)	
CS(=O)(=O)C1=NN2C(=N)/C(=C\c3ccc(OCCOc4ccccc4)cc3)C(=O)N=C2S1	325% (inactive)	
CC[C@H]1CN2CCc3cc(OC)c(OC)cc3[C@@H]2C[C@@H]1C[C@H]1NCCc2cc(OC)c(OC)cc21		0.0738 µM (active)
O=C(NCCCc1ccccc1)C1CCC(=O)N(CCc2ccc(Cl)cc2)C1 (configuration not stated)	-0.691% (inactive)	
Cc1c2cnn(CC(=O)NCCCN3CC(C)CC(C)C3)c(=O)c2c(C)n1Cc1ccc(Cl)cc1 (configuration not stated)	3.52% (inactive)	
Nc1c(C(=O)NCc2ccccc2)sc2nc3c(cc12)C(=O)CCC3	84.8% (inactive)	
Cc1cccc(N2C(=O)c3ccc(C(=O)Nc4cccc(C(=O)O)c4)cc3C2=O)c1		13.1 µM (active)
COc1cc(C#Cc2ccc3cc(CCCO)oc(=O)c3c2)cc(OC)c1	-9.41% (inactive)	
CCOC(=O)c1nc(C)n(-c2ccc(Cl)cc2Cl)n1	-0.697% (inactive)	
c1ccc2c(c1)C(=NC1CCCCC1)NC2=NC1CCCCC1		2.94 µM (active)
Cc1cc(C)n(CC(C)NCc2c(C(=O)N3CCOCC3)nc3c(C)cccn23)n1 (configuration not stated)	-0.364% (inactive)	
O=C(NCCc1ccccn1)c1cccnc1Oc1ccc(Cl)cc1	-15.1% (inactive)	
O=C(O)c1ccccc1C(=O)NC1=NN(c2ccccc2)CC1	19.4% (inactive)	
Cc1ccc(Cc2nnc(SCC(=O)Nc3ccc(C)cc3C)[nH]c2=O)cc1	31.1% (inactive)	
CCOC(=O)c1[nH]ncc1CN1CCCC(C(=O)c2ccc(OC)cc2C)C1 (configuration not stated)		8.28 µM (active)
Fc1cccc(Cl)c1COc1ccc(-c2nnco2)cc1	-3.53% (inactive)	
O=C(CCl)Nc1cccc(CP(=O)(c2ccccc2)c2ccccc2)c1		6.57 µM (active)
Cc1cc(C)c(SCCc2ccncc2)c(C)c1		10.4 µM (active)
O=C(CCCN1C(=O)/C(=C\c2ccco2)SC1=S)Nc1cccc2ccccc12	10.4% (inactive)	
COc1ccc(OC)c(NC(=O)CN(C)CCOc2ccc(Br)cc2)c1	-21.8% (inactive)	
Cc1ccc2c(c1)N(CC(=O)NCCc1ccc(Cl)cc1)C(=O)c1cccnc1O2		10.4 µM (active)

Compound	activity change, negative = inhibition	Potency
C=CCn1c(SCC(=O)NC)nnc1C12CC3CC(CC(C3)C1)C2		11.7 µM (active)
O=C(NCCCN1CCOCC1)c1cnn2c(-c3ccccc3)cc(-c3ccccc3)nc12		9.28 µM (active)
Cc1cnc(CN(C)C(=O)CC2C(=O)NCCN2Cc2cccc(F)c2F)[nH]1 (configuration not stated)	4.66% (inactive)	
CCOC(=O)CN/C=C(\C#N)c1ccc(F)cc1	10.4% (inactive)	
COCCNC(=S)N/N=C/c1c(C)[nH]c2ccccc12	-2.14% (inactive)	
Cc1c(-c2nn(C)c(=O)c3ccccc23)oc2ccc(F)cc2c1=O		4.15 µM (active)
CCCCCNC(=O)c1cccnc1SCC(=O)Nc1ccccc1OC	60.2% (inactive)	
Cc1onc(-c2c(Cl)cccc2Cl)c1C(=O)NNC(=O)c1c(-c2c(Cl)cccc2Cl)noc1C		8.28 µM (active)
Cc1cnc(NC(=O)CSc2c(Cl)cccc2Cl)s1		10.4 µM (active)
CC(=O)n1cc([C@@H]2C=C(C(=O)N3CCN(Cc4ccc5c(c4)OCO5)CC3)O[C@H](OCc3ccc(CO)cc3)C2)c2ccccc21		1.65 µM (active)
Cc1onc(-c2c(Cl)cccc2Cl)c1C(=O)c1c[nH]c(C(=O)NC2CC2)c1	-20.4% (inactive)	
CCOc1ccc(/C=C(/NC(=O)c2ccccc2)C(=O)NCCC(=O)O)cc1	-17.1% (inactive)	
Cn1ncc2c(N3CCCCC3)nc(NCCCO)nc21	60.5% (inactive)	
COc1ccc(-c2csc(N3CCN(Cc4ccc5c(c4)OCO5)CC3)n2)cc1	-2.39% (inactive)	
Cc1ccc(-c2ccc(=O)n(Cc3ccc(F)cc3Cl)n2)cc1	1.04% (inactive)	
O=C(NNC(=O)C1CCC1)c1ccccc1	11.8% (inactive)	
O=C(Cc1cccc2ccccc12)NNC(=O)Nc1ccc(Cl)cc1	0.722% (inactive)	
CCNc1ccc(C(=O)OCC(=O)N2c3ccccc3NC(=O)C2(C)C)cc1[N+](=O)[O-]		9.28 µM (active)
O=S(=O)(c1ccccc1)c1nc(-c2ccccc2)oc1NCCCN1CCOCC1	-3.97% (inactive)	
COc1ccc(Cn2nnc3c(=O)[nH]c(C4CCN(C(=O)c5ccccc5Cl)CC4)nc32)cc1	9.4% (inactive)	
Cc1ccc(C(=O)N/C(=C/c2cccs2)C(=O)NCC2CCCO2)cc1 (configuration not stated)	32.8% (inactive)	
CC(C)C[C@H](NC(=O)Nc1cccc(C(F)(F)F)c1)C(=O)O	-1.23% (inactive)	
C=CCc1c(C)nc2cc(-c3ccccc3)[nH]n2c1=O	20.7% (inactive)	
O=C(CN(C(=O)CCC(=O)Nc1nccs1)c1ccc(F)cc1)NCc1ccc2c(c1)OCO2	45.9% (inactive)	

Compound	activity change, negative = inhibition	Potency
CCc1ccccc1NC(=O)c1cccs1	79.6% (inactive)	
COc1ccccc1CN(C)C(=O)c1cc2ccccc2o1	-19.2% (inactive)	
O=C(CCN1CCN(C/C=C/c2ccccc2)CC1)Nc1ccccc1Cl	-27.3% (inactive)	
CC1CCCCN1C(=O)Cn1c(=O)oc2cc(S(=O)(=O)N3CCCCC3)ccc21 (configuration not stated)	-24% (inactive)	
Cc1csc(NC(=S)Nc2cccc(Cl)c2)n1	-84.6% (inactive)	
Nc1c(N(Cc2ccco2)C(=O)c2cccc(F)c2)c(=O)[nH]c(=O)n1Cc1ccccc1	-29.7% (inactive)	
O=C1NCC(=O)N(Cc2ccccc2)/C1=C/c1ccccc1	3.39% (inactive)	
CCOc1ccc(-n2cnc3c(=O)[nH]c(N)nc32)cc1	1.24% (inactive)	
COc1ccc(CNC(=O)C(c2ccc(O)cc2)N(Cc2ccco2)C(=O)c2snc(C(N)=O)c2N)cc1 (configuration not stated)	-9.26% (inactive)	
COc1ccccc1OCc1ccc(C(=O)NC(C)c2ccccc2)o1 (configuration not stated)	220% (inactive)	
Cc1ccn2c(=O)nc(SCC(=O)NCc3ccc(F)cc3)nc2c1	0.481% (inactive)	
Cc1cccc(N2C(=O)C3C(c4ccccc4)OC4(C(=O)c5ccccc5C4=O)C3C2=O)c1 (configuration not stated)	1.05% (inactive)	
C/C(=N\NC(=O)c1ccoc1C)c1ccccc1O	163% (inactive)	
Cc1cccc(C(=O)OC(C)C(=O)NC2CCCc3ccccc32)c1O (configuration not stated)	92.5% (inactive)	
CCOC(=O)C1=C(C)NC(=O)N(C(C)=O)C1c1ccc(Cl)cc1 (configuration not stated)		4.15 µM (active)
Cc1ccc(NC(=O)[C@H](Cc2ccccc2)NC(=O)C2CCNCC2)cc1	-1.68% (inactive)	
CN1C(C(=O)NCC2CC2)CC2Cn3c(nc4ccccc43)C21 (configuration not stated)	56.6% (inactive)	
Cc1cccc(CN2CCC(CNC(=O)Nc3ccc(F)c(Cl)c3)CC2)c1	6.46% (inactive)	
Cc1ccc(-c2nc3ccccc3[nH]c2=O)cc1	111% (inactive)	
COc1ccc(N2C(=O)C3CCCN3C2c2cc(OC)c(OC)cc2OC)cc1 (configuration not stated)	45.6% (inactive)	
CS(=O)(=O)N1CCN(CC(=O)NC2CCCC2)CC1	9.01% (inactive)	
CCOC(=O)C1CCN(C(=O)Nc2cccc(OC)c2)CC1	8.91% (inactive)	
O=C(/C=C/c1ccccc1[N+](=O)[O-])OC1CCCCC1=O (configuration not stated)	22.2% (inactive)	
O=C(Nc1ccccc1N1CCOCC1)c1ccc(OCc2cscn2)cc1	-15.1% (inactive)	
